Structures are written as SMILES. Hit rate of the full screen: of about 320,000 compounds, about 210 (0.066%) were called active.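 Rule for the calls: active = GFP response relative to DMSO above a set limit, near the screen mean plus 3 SD (cut at about 150% in these data); inconclusive = Fewer than 70 cells measured for a yeast strain; inactive = the rest.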 Only a selection was taken, and actives are over-represented in it overall.

This assay is described as follows: TOR pathway RTG branch CIT2 reporter changes – S. cerevisiae, GFP fusion, multiplex flow cytometry, MLPCN library, primary screen (AID 2029).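 Note: ratio of well median GFP fluorescence to mean of DMSO wells on the plate.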 The note with it: S. cerevisiae CIT2-GFP strain, 3 h, at 10 µM, hits give high values, 100 means same as DMSO wells.
As for `C/C(CCC(=O)OC[C@H]1O[C@H](C#Cc2ccccc2)C=C[C@@H]1Oc1ccc(C)cc1)=N\OC[C@@H](O)[C@H]1O[C@@H]2OC(C)(C)O[C@@H]2[C@H]1O`, the GFP response vs DMSO was 109% (inactive).

`N#Cc1nc(N)nc(N(c2ccccc2)c2ccccc2)n1`: the GFP response vs DMSO is 113% (inactive).

Turning to `O=C(O)C1CCN(C(=O)c2cc(F)cc3c2OCOC3)CC1`, the GFP response vs DMSO is 109% (inactive).

In the case of `O=C(N/N=C1\CCSC1)c1cc(Cl)ccc1O`, the GFP response vs DMSO was 102% (inactive).

For `CN(C)CCN(C(=O)C1=COCCO1)c1nc2ccc(Cl)cc2s1`, the GFP response vs DMSO is 92.3% (inactive).

Regarding `Cc1ccc(NC(=O)CN(C)C(=O)COC(=O)C(C)(C)Oc2ccc(Cl)cc2)cc1`, the GFP response vs DMSO is 109% (inactive).

As to `CC(C)=CCN1CCN(CCCc2ccccc2)CC1CCO` (stereo not given), the GFP response vs DMSO was 105% (inactive).

Regarding `O=C(NC1CCN(C(=S)Nc2ccc(Cl)cc2)CC1)C1CCCCC1`, the GFP response vs DMSO was 97.3% (inactive).

Turning to `Cc1nc(-c2ccc(F)cc2)c(CC(=O)Nc2cc(S(=O)(=O)N3CCCCC3)ccc2C)s1`, the GFP response vs DMSO is 99.9% (inactive).

In the case of `Cc1cccc(Nc2nc3c(S(=O)(=O)c4ccccc4)nnn3c3ccccc23)c1C`, the GFP response vs DMSO is 632% [may fluoresce green] (active).

As for `Cc1cccc[n+]1CC(=O)c1ccccc1`, the GFP response vs DMSO is 113% (inactive).

`C#CCN(N(C)c1ncc(C(F)(F)F)cc1Cl)S(=O)(=O)c1ccc2ccccc2c1`: the GFP response vs DMSO was 101% (inactive).

Take `COc1ccc(/C=N/NC(=O)C(C)N(c2ccc(OC)cc2)S(C)(=O)=O)cc1` (stereo not given): the GFP response vs DMSO was 109% (inactive).

Take `Cc1noc(NS(=O)(=O)c2ccc(N3CC(O)=C(c4ccccc4)C3=N)cc2)c1C`: the GFP response vs DMSO was 103% (inactive).

Regarding `COc1cccc(-c2nc(CS(=O)(=O)CC(=O)NCCc3ccc(OC)c(OC)c3)c(C)o2)c1`, the GFP response vs DMSO is 102% (inactive).

On to `CC(=O)c1ccc(S(=O)(=O)NCc2nnnn2-c2ccccc2)cc1`, for which the GFP response vs DMSO is 108% (inactive).

In the case of `Cc1cccc(CN2CCC(n3nccc3NC(=O)c3ccccc3C)CC2)n1`, the GFP response vs DMSO was 107% (inactive).

`CC(=O)Nc1ccc(NC(=O)C(C)n2c3ccccc3c3nc(=O)cc(C)n32)cc1` (stereo not given): the GFP response vs DMSO was 109% (inactive).

`CN(NS(=O)(=O)c1cccs1)c1ncc(C(F)(F)F)cc1Cl`: the GFP response vs DMSO was 171% [may fluoresce green] (active).

Turning to `COc1ccc(NC(=O)CN(C)C(=O)c2n[nH]c3ccccc23)cc1`, the GFP response vs DMSO is 101% (inactive).

Consider `Cc1cc(C)cc(NC(=O)C2CCCN(S(=O)(=O)c3ccc4[nH]c(=O)ccc4c3)C2)c1` (stereo not given), for which the GFP response vs DMSO is 98.8% (inactive).

Turning to `COc1ccc(CN2CC[C@H]3C=CC[C@@H](C(=O)N4CCOCC4)[C@H]3C2=O)cc1OC`, the GFP response vs DMSO is 99.2% (inactive).

As for `CN1CCN(C(=O)C(=O)c2cn(CC(=O)N3CCCC3)c3ccccc23)CC1`, the GFP response vs DMSO was 103% (inactive).

As to `O=C(NN1C(=O)C2CCCCC2C1=O)c1ccco1` (stereo not given), the GFP response vs DMSO was 104% (inactive).

Turning to `O=C(c1ccc2ccccc2n1)N1CCN(c2ccccc2Cl)CC1`, the GFP response vs DMSO is 94.9% (inactive).

Take `CCN1/C(=C\c2ccc3ccccc3[n+]2CC)Sc2cc(C)ccc21`: the GFP response vs DMSO is 1560% [may fluoresce green] (active).

Turning to `CCCCC(=O)N(c1ccc(OC)cc1)C1C=CS(=O)(=O)C1` (stereo not given), the GFP response vs DMSO is 108% (inactive).

Take `O=C(NCC1CCCO1)c1ccccc1-c1nc(-c2ccccc2Cl)no1` (stereo not given): the GFP response vs DMSO is 77% (inactive).

Turning to `CC1CCN(C(=S)c2cccc([N+](=O)[O-])c2)CC1`, the GFP response vs DMSO was 102% (inactive).

On to `O=C(c1cc2ccccc2o1)N1CCN(Cc2ccccc2)CC1`, for which the GFP response vs DMSO was 94.7% (inactive).

For `O=C(COC(=O)c1ccc(O)cc1O)c1ccc2c(c1)OCCO2`, the GFP response vs DMSO is 95.1% (inactive).

As for `CN(C)S(=O)(=O)c1cc(C(=O)Nc2ccn(C)n2)c(Cl)cc1Cl`, the GFP response vs DMSO is 6000% [may fluoresce green] (active).

For the compound `Cc1ccc(NC(=O)C(CC(=O)O)C2CCCO2)c(C)c1` (stereo not given), the GFP response vs DMSO is 98.9% (inactive).

Turning to `O=S(=O)(c1ccc(Br)cc1)N1CCC(c2nc3ccccc3[nH]2)CC1`, the GFP response vs DMSO is 111% (inactive).

With `CCCCNC(=O)N(O)C1N(/N=C/c2ccc(N(C)C)cc2)C(=S)SC1(C)C` (stereo not given), the GFP response vs DMSO was 105% (inactive).

Consider `CC(=O)N1CC2(C)CN(C(C)=O)CC(C)(C1)C2=O`, for which the GFP response vs DMSO is 107% (inactive).

For `COc1ccc(N2CCN(C(=O)[C@@H](NC(=O)c3cc(OC)cc(OC)c3)C(C)C)CC2)cc1`, the GFP response vs DMSO is 95.1% (inactive).

`CCCN(C(=O)CSc1nnc(N)s1)c1c(N)n(Cc2ccccc2)c(=O)[nH]c1=O`: the GFP response vs DMSO was 102% (inactive).

In the case of `COc1ccccc1N1CCN(CC(=O)Nc2ccnn2C2CCCC2)CC1`, the GFP response vs DMSO was 98.2% (inactive).

`O=S(=O)(c1ccc(Br)cc1)n1ccc2ccccc21`: the GFP response vs DMSO is 77.6% (inactive).

Values taken from PubChem BioAssay AID2029 (NMMLSC, 2009).
